The campaign covered roughly 370,000 compounds. About 2,600 (0.7%) were called active. This excerpt belongs to a sample that is enriched for actives. A number with no mark means an inactive call.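 The calls were made as follows: active = inhibition above a per-plate cutoff, mean inhibition of test wells between control levels plus 3 SD (cut at about 38% in these data); inactive = the rest.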

The values that follow come from PubChem BioAssay AID686940 (The Scripps Research Institute Molecular Screening Center, 2013).

Chain of COUP transcription factor 2 (Homo sapiens) (P24468 whole entry, looked up): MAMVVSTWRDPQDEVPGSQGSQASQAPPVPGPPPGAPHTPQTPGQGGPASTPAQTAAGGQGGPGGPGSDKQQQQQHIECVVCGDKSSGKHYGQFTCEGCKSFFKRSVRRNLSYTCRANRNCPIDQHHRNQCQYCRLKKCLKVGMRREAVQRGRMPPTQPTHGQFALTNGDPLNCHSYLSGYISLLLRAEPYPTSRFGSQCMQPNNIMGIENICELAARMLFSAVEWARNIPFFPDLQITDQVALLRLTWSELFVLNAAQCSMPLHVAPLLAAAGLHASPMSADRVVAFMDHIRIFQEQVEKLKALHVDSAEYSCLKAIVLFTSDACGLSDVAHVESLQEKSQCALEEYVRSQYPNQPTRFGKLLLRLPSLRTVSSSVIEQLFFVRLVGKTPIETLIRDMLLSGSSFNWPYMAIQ

This assay addresses COUP transcription factor 2 (Homo sapiens) (UniProt P24468). The experiment in a line: COUP-TFII reporter suppression in human cells – cell-based, luciferase reporter, HEK293T, luminescence, primary screen (AID 686940).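 Also: cells cotransfected with COUP-TFII expression vector driving the NGFI-A reporter; 0% = median of COUP-TF2 test wells and 100% = reporter-only cells.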 The note with it: HEK293T NGFI-A luciferase reporter, at 8.6 µM, active compounds read high.
The term inhibition denotes the relative decrease from the control value, in per cent. On to `COc1cc(CCC(=O)Nc2ccncc2Cl)cc(OC)c1OC`, for which the inhibition is -12.9%.

On to `CC(=O)N1CCCN(C2=Nc3ccccc3Sc3ccccc32)CC1`, for which the inhibition was -4.52%.

As for `OCCCNc1nccc(-c2cc(Nc3cccc(Cl)c3)ncn2)n1`, the inhibition was 44.6% (active).

On to `CC(=O)Nc1nc2ncccn2c1-c1ccc(C(F)(F)F)cc1`, for which the inhibition was 4.78%.

Consider `CCc1cc2c(SCC(=O)Nc3ncc(Cl)c(C)c3Cl)ncnc2s1`, for which the inhibition was 12.8%.

On to `O=C(C1CCN(S(=O)(=O)c2ccccc2)CC1)N1CCN(C2CCCCC2)CC1`, for which the inhibition is -29.2%.

In the case of `CCOC(=O)C1C(=O)C=C(c2ccc(OC)cc2)CC1c1ccco1` (stereo not given), the inhibition was -3.88%.

As for `CC(CCN1CCC(C(O)(c2ccccc2)c2ccccc2)CC1)Oc1ccc([N+](=O)[O-])cc1Cl` (stereo not given), the inhibition is 10.1%.

Consider `O=C(NC1CCCCN(Cc2ccc(Cl)cc2)C1=O)c1ccc(Br)cc1` (stereo not given), for which the inhibition was 12.4%.

Turning to `COc1cccc(N2CCN(CC(=O)N(C)Cc3ccc(F)cc3)CC2)c1`, the inhibition is 1.56%.

As for `Cc1nn(C(C)C(=O)N2CCOCC2)c(=O)c2nn(-c3ccccc3)c(C)c12` (stereo not given), the inhibition is 6.72%.

On to `CCOC(=O)[C@]12CCCC3=C1N(CCC3)C(=O)[C@@H](CC(=O)NCC13CC4CC(CC(C4)C1)C3)C2`, for which the inhibition is 21.7%.

For the compound `COc1ccc(CCNC(=O)COC(=O)Cc2cc(OC)c(OC)c(OC)c2)cc1`, the inhibition is 2.38%.

Take `COc1cc(C(=O)OCCCN2CCOCC2)cc(OC)c1OC`: the inhibition was -1.26%.

`Cn1c(Cc2cccc3ccccc23)nnc1SCC(=O)N1CCN(c2cccc(Cl)c2)CC1`: the inhibition is 42.6% (active).

Consider `COC(=O)[C@]12C[C@H](CC(=O)NCc3ccccc3)C(=O)N(Cc3ccccc3)C1=C[C@H](COCc1ccccc1)O[C@@H]2C`, for which the inhibition is 7.28%.

`O=C1NC[C@H](CCCCN2C[C@H](Cc3ccc(O)cc3)N(CCc3ccccc3)C(=O)C2=O)N(CCc2ccccc2)C1=O`: the inhibition was -1.56%.

`Cc1c[nH]c2cccc(-c3ccc(Cl)cc3)c12`: the inhibition is 1.03%.

With `COC(=O)c1ccc(C(=O)NC2CC(C)(C)Cc3c2cnn3-c2ccc(F)cc2)nc1` (stereo not given), the inhibition was -4.63%.

For the compound `COc1ccc(OC)c(NC(=O)c2cc(-c3cc(F)ccc3OCC3CCCO3)n[nH]2)c1` (stereo not given), the inhibition was 87% (active).

With `COCCn1c(C)cc(C(=O)COC(=O)CNC(=O)c2ccco2)c1C`, the inhibition was -5.61%.

Turning to `O=C(c1ccco1)N(Cc1nc2ccccc2c(=O)[nH]1)C1CCCC1`, the inhibition is -0.35%.

Consider `COc1ccc(C#CCNCc2ccc(OC)cc2OC)cc1`, for which the inhibition is -3.51%.

For the compound `CC(c1ccc(N)cc1)c1cn(C)c2ccccc12` (stereo not given), the inhibition is -16.2%.

`COC(=O)[C@]12C[C@H](CC(=O)N3CCOCC3)C(=O)N(Cc3ccc(Cl)cc3Cl)C1=C[C@H](C(C)C)O[C@@H]2C1CC1`: the inhibition was 1.35%.

Regarding `CCN(CC)C(=O)CC[C@@H]1CC[C@]2(CCCN(S(=O)(=O)C3CCCCC3)C2)O1`, the inhibition was 10.7%.

Take `Cc1ccc(Cn2cc(CN3[C@@H](C)COc4cc(Br)ccc4S3(=O)=O)nn2)cc1`: the inhibition was 7.53%.

Turning to `CCOC(=O)c1cc(C(=O)Nc2ccc(S(=O)(=O)Nc3ccc(OC)cc3)cc2)nn1C`, the inhibition is 8.95%.

Take `CCOC(=O)C1CCN(C(=O)C(C)(C)NC(=O)Nc2ccc(F)c(F)c2)CC1`: the inhibition is -2.96%.

In the case of `C#Cc1ccc(NC(=O)C2(C)CCN2C(=O)Cc2ccc(-c3ccccc3)cc2)cc1` (stereo not given), the inhibition is 66.9% (active).

As for `CCn1c(=O)c(=O)[nH]c2c(=O)oc3ccc(S(=O)(=O)Nc4ccc(OC)cc4)cc3c21`, the inhibition is 4.47%.

As for `CN1CCN(Cc2nc3cc(NC(=O)COc4ccc([N+](=O)[O-])cc4)ccc3n2C)CC1`, the inhibition was 10.4%.

As for `CCOC(=O)c1ccc(NC(=O)Cn2cnc3cc(C)c(C)cc32)cc1`, the inhibition is 59.5% (active).

In the case of `CC(CCN1CCC(C(O)(c2ccccc2)c2ccccc2)CC1)Oc1ccc(Cl)cc1` (stereo not given), the inhibition is 3.23%.

With `CCOc1ccc(Oc2c(Cl)cnn(-c3ccc(C)cc3)c2=O)cc1`, the inhibition was 7.75%.

Take `CN(C(=O)c1cccc(NC(=O)Cc2ccc(NC(=O)C3CCN(C(=O)C4CCCCC4)CC3)cc2)c1)C1CCC1`: the inhibition was -2.15%.

As for `Cc1ccc(NC(=O)C2CC(=O)N(c3ccc4c(c3)OCCO4)C2)cc1S(=O)(=O)N1CCCCCC1` (stereo not given), the inhibition was 42.3% (active).

As for `CCCNC(=O)Nc1ccc2c(c1)C(=O)N(C)[C@H]1CC[C@H](CC(=O)NCC3CCCCC3)O[C@@H]1CO2`, the inhibition was 9.56%.

For `Cc1cc(C)cc(NC(=O)N2CCC(N(C)CCC(C)C)CC2)c1`, the inhibition was 1.48%.

For `CCCOc1ccc(Cc2c(O)nc(SC)[nH]c2=O)cc1C`, the inhibition is 17.2%.
